Records with an inconclusive call do not appear. Some structures have more than one record in an assay (separate samples or runs), and their calls can disagree. Calls of active or inactive are those of the source. The calls were made as follows, unless noted: active = hit-call score of the fitted dose curve at least 0.9, where 1 is the maximum; inconclusive = response in the unintended direction; inactive = score below 0.9.
Key:
[1] = Tanguay_ZF_120hpf_YSE_legacy: (Legacy) Oregon State University Tanguay Lab 120 Hour Post-fertilization zebrafish Assay for Yolk Sac Edema (AID 2283634);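 as to AC50: actives raise the incidence of yolk sac edema above the DMSO baseline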
Method in brief: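 Tropical 5D wild-type embryos, dechorionated with pronase at 4 hpf, were exposed singly from 6 hpf to 120 hpf under static, sealed, dark conditions at 28C with 0.64% DMSO final. Yolk sac edema was scored present/absent by brightfield microscopy.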

[2] = Tanguay_ZF_120hpf_AXIS_legacy: (Legacy) Oregon State University Tanguay Lab 120 Hour Post-fertilization zebrafish Assay for Body Axis Malformation (AID 2283635)
Method in brief: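 Tropical 5D wild-type zebrafish embryos, dechorionated with pronase at 4 hpf, were placed singly in wells at 6 hpf and exposed statically to test chemical (0.64% DMSO final) at 28C until 120 hpf, then scored by brightfield for body axis defects.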

[3] = Tanguay_ZF_120hpf_EYE_legacy: (Legacy) Oregon State University Tanguay Lab 120 Hour Post-fertilization zebrafish Assay for Eye Malformation (AID 2283636);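 also: binary presence or absence of eye malformation scored by brightfield in 120 hpf larvae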
Method in brief: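 Binary brightfield scoring of eye defects at 120 hpf after static exposure from 6 hpf of single pronase-dechorionated wild-type embryos (28C, 0.64% DMSO). Non-mortality endpoints omitted where embryos died; fit vs DMSO.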

[4] = Tanguay_ZF_120hpf_SNOU_legacy: (Legacy) Oregon State University Tanguay Lab 120 Hour Post-fertilization zebrafish Assay for Snout Malformation (AID 2283637)
Method in brief: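 Binary snout-malformation call at 120 hpf in wild-type 5D embryos, chorion removed by pronase, under static exposure from 6 hpf at 28C (0.64% DMSO). Embryos dying by 24 or 120 hpf excluded.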

[5] = Tanguay_ZF_120hpf_JAW_legacy: (Legacy) Oregon State University Tanguay Lab 120 Hour Post-fertilization zebrafish Assay for Jaw Malformation (AID 2283638);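 as to AC50: active means more embryos with jaw malformation than DMSO controls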
Method in brief: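 Tropical 5D wild-type embryos, dechorionated with pronase at 4 hpf, were placed singly per well at 6 hpf and statically exposed at 28C until 120 hpf (0.64% DMSO final). Jaw malformation scored as present/absent by brightfield microscopy at 120 hpf, analyzed relative to DMSO.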

[6] = Tanguay_ZF_120hpf_OTIC_legacy: (Legacy) Oregon State University Tanguay Lab 120 Hour Post-fertilization zebrafish Assay for Otic Vesicle Malformation (AID 2283639)
Method in brief: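 Binary scoring of otic vesicle defects at 120 hpf in zebrafish (Tropical 5D) held under static exposure at 28C, sealed and shaded, with final DMSO 0.64%. Embryos dying by 24 or 120 hpf excluded; fitted positively against DMSO.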

[7] = Tanguay_ZF_120hpf_PE_legacy: (Legacy) Oregon State University Tanguay Lab 120 Hour Post-fertilization zebrafish Assay for Pericardial Edema (AID 2283640);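 as to AC50: potency for increased incidence of pericardial edema versus DMSO baseline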
Method in brief: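 Tropical 5D wild-type zebrafish embryos were exposed statically to 120 hpf at 28C, sealed and foil-covered, in 0.64% DMSO final. Pericardial edema was scored present/absent by brightfield microscopy; dead embryos were not scored.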

[8] = Tanguay_ZF_120hpf_PFIN_legacy: (Legacy) Oregon State University Tanguay Lab 120 Hour Post-fertilization zebrafish Assay for Pectoral Fin Malformation (AID 2283648);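 also: each larva judged yes or no for fin defect by brightfield with dead larvae skipped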
Method in brief: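 Pectoral fin malformation was recorded as a binary endpoint at 120 hpf in wild-type Tropical 5D larvae, which had been dechorionated and exposed statically from 6 hpf at 28C in 0.64% DMSO. Dead embryos were excluded.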

[9] = Tanguay_ZF_120hpf_PIG_legacy: (Legacy) Oregon State University Tanguay Lab 120 Hour Post-fertilization zebrafish Assay for Pigmentation Malformation (AID 2283650)
Method in brief: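 Pigment malformation recorded as a binary call at 120 hpf in zebrafish (Tropical 5D) exposed singly from 6 hpf after pronase dechorionation. Static, sealed, 28C exposure, 0.64% DMSO; mortality excludes scoring; positive-direction fit against DMSO.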

[10] = Tanguay_ZF_120hpf_CIRC_legacy: (Legacy) Oregon State University Tanguay Lab 120 Hour Post-fertilization zebrafish Assay for Circulatory Malformation (AID 2283651)
Method in brief: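 Binary circulatory malformation call at 120 hpf by brightfield imaging of zebrafish larvae; chorion removed at 4 hpf, static exposure from 6 hpf in sealed dark plates at 28C, final DMSO 0.64%; non-mortality endpoints skipped if embryo died.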

[11] = Tanguay_ZF_120hpf_SWIM_legacy: (Legacy) Oregon State University Tanguay Lab 120 Hour Post-fertilization zebrafish Assay for Swim Bladder Malformation (AID 2283654);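 also: swim bladder malformation in each larva scored yes or no under brightfield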
Method in brief: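 Scoring is binary for swim bladder defects at 120 hpf, by brightfield inspection of zebrafish larvae. Embryos were exposed singly from 6 hpf after pronase dechorionation, at 28C with 0.64% DMSO; mortality excluded scoring.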

[12] = Tanguay_ZF_120hpf_TRUN_legacy: (Legacy) Oregon State University Tanguay Lab 120 Hour Post-fertilization zebrafish Assay for Truncated Body (AID 2283655)
Method in brief: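 Tropical 5D wild-type embryos, dechorionated with pronase at 4 hpf, were placed singly in wells at 6 hpf and statically exposed at 28C until 120 hpf, final DMSO 0.64%. Truncated body was scored present/absent by brightfield microscopy.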

[13] = target: Cellular tumor antigen p53 (Homo sapiens) (UniProt P04637); assay: TOX21_p53_BLA_p3_ratio: Tox21 HCT-116 p53 Agonism Beta-lactamase Assay, Ratio, Phase 3 (AID 2283596)
Chain of Cellular tumor antigen p53 (Homo sapiens) (P04637 whole entry, looked up): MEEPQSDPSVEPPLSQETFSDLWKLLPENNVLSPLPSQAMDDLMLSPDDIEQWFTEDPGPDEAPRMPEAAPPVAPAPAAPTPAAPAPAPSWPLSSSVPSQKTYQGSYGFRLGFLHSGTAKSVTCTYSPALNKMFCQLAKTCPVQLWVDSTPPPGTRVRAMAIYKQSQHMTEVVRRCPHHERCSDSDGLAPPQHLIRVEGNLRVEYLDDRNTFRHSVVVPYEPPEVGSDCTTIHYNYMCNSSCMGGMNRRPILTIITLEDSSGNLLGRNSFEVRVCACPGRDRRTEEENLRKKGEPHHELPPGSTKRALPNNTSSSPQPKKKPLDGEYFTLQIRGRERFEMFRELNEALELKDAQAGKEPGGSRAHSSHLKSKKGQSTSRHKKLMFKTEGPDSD
Method in brief: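 Cells were seeded at 4000/well, rested 5 h at 37C, then dosed with DMSO compound solutions (217-fold dilution) for 16 h. CCF4-AM substrate was loaded for 2 h at room temperature, and the 460/530 nm emission ratio was fitted for gain of signal versus DMSO.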

[14] = TOX21_p53_BLA_p4_viability: Viability Assessment in the Tox21 HCT-116 p53 Agonism Beta-lactamase Assay, Phase 4 (AID 2283597);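 also: hits lower the luminescence signal meaning cytotoxicity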
Method in brief: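 Cytotoxicity was inferred from loss of CellTiter-Glo luminescence. HCT116 cells had been dosed with compounds after 5 h plating, incubated 16 h at 37C and 5% CO2, and exposed to the CCF4-AM substrate for 2 h.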

[15] = target: Cellular tumor antigen p53 (Homo sapiens) (UniProt P04637); assay: TOX21_p53_BLA_p5_ratio: Tox21 HCT-116 p53 Agonism Beta-lactamase Assay, Ratio, Phase 5 (AID 2283599)
Method in brief: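 Beta-lactamase reporter ratio (blue 460 nm over green 530 nm, 405 nm excitation) after 2 h CCF4-AM loading, in HCT-116 cells exposed 16 h at 37 C to compounds pinned at 217-fold dilution. Increases relative to DMSO baseline scored.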

[16] = TOX21_p53_BLA_p5_viability: Viability Assessment in the Tox21 HCT-116 p53 Agonism Beta-lactamase Assay, Phase 5 (AID 2283600)
Method in brief: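 Luciferase-coupled ATP quantitation of cells treated for 16 h (37C, 5% CO2) with test chemicals delivered in DMSO via a 217-fold dilution; 4000 cells/well; reagent incubated 30 min at room temperature before luminescence reading.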

[17] = target: Cellular tumor antigen p53 (Homo sapiens) (UniProt P04637); assay: TOX21_p53_BLA_p4_ratio: Tox21 HCT-116 p53 Agonism Beta-lactamase Assay, Ratio, Phase 4 (AID 2283601)
Method in brief: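 Signal is the blue/green (460nm/530nm) ratio of cleaved versus uncleaved CCF4-AM substrate, read after 2 h substrate loading. Cells were HCT116 carrying the p53-responsive beta-lactamase reporter, dosed 16 h at 37C, 5% CO2; CellTiter-Glo measured in parallel.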

[18] = read-out: kallikrein-3 (KLK3), KLK3 (gene 354); assay: LTEA_HepaRG_KLK3: Life Technologies and Expression Analysis (LTEA) Assay for kallikrein-3 (KLK3) using HepaRG (AID 2283652; active = hit-call score of the fitted dose curve at least 0.9, where 1 is the maximum; inactive = score below 0.9); settings: mRNA level, 48 h; actives raise or lower the signal
Method in brief: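 KLK3 transcript levels were measured by TaqMan qRT-PCR with normalisation to three housekeeping genes. HepaRG cultures received chemicals for 48 h at up to 100 uM (half-log, 8 points, 0.5% DMSO vehicle), fitted in both directions against DMSO.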

[19] = read-out: solute carrier (SLC22A6), SLC22A6 (gene 9356); assay: LTEA_HepaRG_SLC22A6: Life Technologies and Expression Analysis (LTEA) Assay for solute carrier (SLC22A6) using HepaRG (AID 2283653; active = hit-call score of the fitted dose curve at least 0.9, where 1 is the maximum; inactive = score below 0.9); settings: mRNA level, 48 h; actives raise or lower the signal
Method in brief: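 Differentiated human HepaRG cells were exposed for 48 h in serum-free induction medium to eight concentrations (top 100 uM, half-log steps, 0.5% DMSO), in duplicate. SLC22A6 mRNA was quantified by qRT-PCR, normalised to ACTB, GAPDH and POLR2A, and fitted bidirectionally against DMSO.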

Measured: AC50

CCCCCCCCCCCCOS(=O)(=O)O
inactive: [1] | [2] | [3] | [4] | [5] | [6] | [7] | [8] | [9] | [10] | [11] | [12]

O=C1c2ccccc2C(=O)c2c(O)c(O)cc(O)c21
active: [17] 50.1 µM
inactive: [13] | [14] | [15] | [16]

CCCC=O
inactive: [14] | [15] | [16]

CN(Cc1cnc2nc(N)nc(N)c2n1)c1ccc(C(=O)N[C@@H](CCC(=O)O)C(=O)O)cc1
inactive: [1] | [2] | [3] | [4] | [5] | [7] | [8] | [9] | [10] | [11] | [12]

NC(=NCCCCCCN=C(N)/N=C(\N)Nc1ccc(Cl)cc1)/N=C(\N)Nc1ccc(Cl)cc1
inactive: [13] | [15]
active: [13] 72.6 µM [middle of 4 runs] | [15] 79.6 µM [middle of 4 runs] | [17] 71.4 µM [middle of 5 runs]

CCC1CO1 (stereo not drawn)
inactive: [16] | [17]

Cc1[nH]nc2c1N=C(c1ccccc1Cl)c1cc([N+](=O)[O-])ccc1N2
inactive: [1] | [2] | [4] | [5] | [6] | [7] | [8] | [9] | [10] | [11] | [12]

CC(=O)Nc1ccc(O)cc1
inactive: [1] | [2] | [3] | [4] | [5] | [6] | [7] | [8] | [9] | [10] | [11] | [12]

CCCCC=O
active: [1] 45.3 µM | [3] 38.4 µM | [4] 44.9 µM | [5] 38.8 µM | [7] 42.9 µM
inactive: [2] | [8] | [10] | [18] | [19] | [11] | [12]

CCCCC(CC)C(=O)O (stereo not drawn)
inactive: [1] | [2] | [4] | [5] | [6] | [7] | [8] | [9]

N=C(N)c1ccc(OCCCCCOc2ccc(C(=N)N)cc2)cc1
inactive: [1] | [2] | [3] | [4] | [5] | [6] | [7] | [9] | [10] | [11] | [12]

OCC1CCC(CO)CC1 (stereo not drawn)
inactive: [14] | [15] | [16] | [17]

CCC(C)c1ccccc1O (stereo not drawn)
inactive: [1] | [2] | [3] | [4] | [5] | [6] | [7] | [8] | [9] | [11] | [12]

COCN(COC)c1nc(N(COC)COC)nc(N(COC)COC)n1
inactive: [13] | [14] | [15] | [16]

O=C1NS(=O)(=O)c2ccccc21
inactive: [1] | [2] | [3] | [4] | [5] | [6] | [7] | [8] | [9] | [10] | [11] | [12]

CCCCCCCCC1CCC(=O)O1 (stereo not drawn)
inactive: [13] | [15] | [16] | [17]

CCC(=O)O
inactive: [13] | [15] | [17]

CS(=O)(=O)c1ccc([C@@H](CC2CCCC2)C(=O)Nc2cnccn2)cc1Cl
inactive: [1] | [2] | [3] | [4] | [5] | [6] | [7] | [8] | [9] | [10] | [12]

NCCN
inactive: [13] | [15] | [16] | [17]

CCC(C)c1nccnc1OC (stereo not drawn)
inactive: [17]

CCCCCCC(C)(C)C(=O)O
inactive: [13] | [15]
